Assay outcomes: PubChem, National Center for Advancing Translational Sciences (NCATS)
An excerpt weighted towards active compounds, which were near 2.8% of everything screened.
Pol kappa inh: DNA polymerase kappa (human) inhibition; purified Pol kappa, fluorescent DNA synthesis assay, 10 min; Q9UBT6; actives 0.53% (n = 400,000); Potency, µM (doses to about 107 µM), for inactives: at the top dose activity, negative = inhibition, actives largely listed as inhibitors; note: potency is the fitted concentration of half-maximal effect; % is set by controls: 0 for no effect and ±100 for the full control effect
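10 nM Pol kappa was preincubated with compounds for 15 min at room temperature. Reaction started with 50 nM (final) substrate. Fluorescence read kinetically at 0 and 10 min.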
POLI inh: blocks human DNA polymerase iota activity | Q9UNA4 | Pol iota fluorescent replication assay, 10 min | Potency, µM (series often up to 115 µM), inactives show at the highest dose activity, negative = inhibition, hits mostly inhibitors | actives 1% (n = 390,000); note: potency is the fitted concentration of half-maximal effect
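Fluorescent replication assay read twice, at 0 min and 10 min after adding 50 nM (final) substrate. Enzyme (10 nM) and compounds were first incubated 15 min at room temperature; enzyme-free buffer wells were negative controls.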
PI5P4Ka inh: inhibitors of human PI5P4K alpha; P48426; PI5P4Kalpha enzyme, ADP-Glo luminescence, 60 min; stronger effect = lower value; max response, %; actives 1.2% (n = 330,000); AID 652105; active = max response of -50% or lower; inconclusive = between -30% and -50%; inactive = -30% or higher; note: value at the top dose of about 77 µM; % is set by controls: 0 for no effect and ±100 for the full control effect
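Human PI5P4Kalpha with substrate in 0.038 M HEPES pH 7.4, 0.28 mM EGTA, 0.1% CHAPS, 5% DMSO; reaction started with 5 microM ATP (final), 60 min at room temperature. ADP formed read by ADP-Glo luminescence.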
POLH inh: DNA polymerase eta (human) inhibition | Q9Y253 | recombinant Pol eta, fluorescent DNA replication assay | Potency, µM (titrated, usually from 114 µM), for inactives: at the top dose activity change, negative = inhibition, most hits filed as inhibitors | actives 1.2% (n = 390,000) | AID 588591; note: potency is the fitted concentration of half-maximal effect; % is set by controls: 0 for no effect and ±100 for the full control effect
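Pol eta (10 nM) was preincubated with compounds for 15 min at room temperature, after which fluorescent replication substrate (50 nM final) was added to start the reaction. Fluorescence was read kinetically at 0 and 10 min.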
PI4K2A block: inhibitors of human PI4K2A; Q9BTU6; purified PI4K2A, ADP-Glo luminescence, 1 h; stronger effect = lower value; activity change, negative = inhibition, % at 76.9 µM; actives 0.13% (n = 420,000); AID 1346378; in the data active = activity change below about -50%; inconclusive = mostly about -30% to -49%;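 note: -100% = wells without enzyme as full effect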
Target sequence (Q9BTU6 whole entry, looked up): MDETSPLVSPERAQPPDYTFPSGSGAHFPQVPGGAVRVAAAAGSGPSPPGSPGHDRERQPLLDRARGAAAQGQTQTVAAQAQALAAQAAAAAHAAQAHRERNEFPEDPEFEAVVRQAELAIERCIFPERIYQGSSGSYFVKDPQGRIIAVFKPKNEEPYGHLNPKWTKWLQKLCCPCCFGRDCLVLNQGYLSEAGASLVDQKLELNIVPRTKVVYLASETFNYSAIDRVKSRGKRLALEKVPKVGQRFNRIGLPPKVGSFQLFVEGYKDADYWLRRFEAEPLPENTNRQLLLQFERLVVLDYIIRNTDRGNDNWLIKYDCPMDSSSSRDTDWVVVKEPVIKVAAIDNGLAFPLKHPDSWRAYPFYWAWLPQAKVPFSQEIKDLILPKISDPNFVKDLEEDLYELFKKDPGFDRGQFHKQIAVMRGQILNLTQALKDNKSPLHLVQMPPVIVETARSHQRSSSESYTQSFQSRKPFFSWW
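ADP-Glo luminescence measured ADP generated by PI4K2A enzyme (4 ug/mL before mixing) with 1.2 mM PI substrate (pre-mix) and 300 microM ATP (pre-mix). Tris pH7.5 buffer with MgCl2, Triton X-100; 1 h reaction at ambient temperature.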
POLB inh: blocks human DNA polymerase beta activity; Pol beta primer extension/strand displacement, fluorescence kinetic; Potency, µM (titrated, usually from 114 µM), for inactives: at the highest dose activity change, negative = inhibition, usual class: inhibitors; actives 1.3% (n = 340,000); note: potency is the fitted concentration of half-maximal effect; % is set by controls: 0 for no effect and ±100 for the full control effect
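Enzyme-only controls used 10 nM Pol beta; buffer lacking enzyme served as negative control. Compound preincubated 15 min, then 50 nM substrate added; 0 and 10 min reads at room temperature.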
* = called active by the depositor; i = inactive; ? = inconclusive; . = no result given; ! = a repeat was not active; [ ] = remark or other dose. Unless noted, calls come from the whole dose curve; as a rule, active = well fitted inhibition curve with a large enough effect; inconclusive = small, poorly fitted or top-dose-only effect, or another doubt; inactive = no such curve, though single readings can be large or run the other way.

SMILES | Pol kappa inh | POLI inh | PI5P4Ka inh | POLH inh | PI4K2A block | POLB inh
COc1ccc(-n2c(O)c(/C=C3\C=Nc4ccc(Br)cc43)c(=O)[nH]c2=O)cc1 | -5% | 7.9µM* | -11 | -16% | -3 | -13%
COc1ccc(/C=C2/C(=O)NC(=O)N(c3ccc(C)c(C)c3)C2=O)cc1CN1C(=O)c2ccccc2C1=O | -12% | 142% | -66* | -8% | -18 | -14%
C=C1C(=O)O[C@@H]2C[C@@H](C)[C@H]3C=CC(=O)[C@]3(O)C[C@@H]12 | -26% | ? | -2 | 32µM* | ? | -1%
CC(=O)OC1C[C@@]2(C)C(c3ccoc3)C[C@H]3O[C@@]32[C@@]2(C)C(=O)C(O)=C3C(C)(C)C(=O)C=C[C@]3(C)C12 (stereo partly specified) | -10%[60.1 µM] | . | . | . | . | .
CN1CCC(N(C)c2nc(-c3ccc([N+](=O)[O-])cc3)nc3ccccc23)CC1 | -28% | ? | 1 | -23% | -7 | 11µM*
C[C@]12CC[C@H]3[C@@H](CCC4=CC(=O)CC[C@@H]43)[C@@H]1CC[C@@H]2OC(=O)CCC1CCCCC1 | . | . | . | . | -1 | .
Cc1cccc(N2C(=O)NC(=O)/C(=C/c3cc4c(cc3[N+](=O)[O-])OCO4)C2=O)c1 | 89µM* | ? | ? | -9% | -28 | 0%
Nc1c([N+](=O)[O-])ccc(Oc2ccccc2)c1Cl | 2%[60.1 µM] | . | . | . | . | .
CN(C)[C@@H]1C(=O)C(C(N)=O)=C(O)[C@@]2(O)C(=O)C3=C(O)c4c(O)ccc(Cl)c4[C@@](C)(O)C3C[C@@H]12 (stereo partly specified) | 79µM* | ? | ? | -13% | -9 | ?
O=C1NC(=O)N(c2ccccc2)C(=O)/C1=C\c1ccc([N+](=O)[O-])o1 | . | . | . | . | . | 7.9µM*
Cc1cc(C=C2C(=O)NC(=O)NC2=O)c(C)n1-c1ccc2c(c1)OCO2 | -15% | 18µM* | ? | 32µM* | -15 | -10%
CCOc1ccc(NC(=O)c2ccc(NC(=O)COC(=O)Cc3ccccc3)cc2)cc1 | -9% | ? | -17 | -14% | -5 | 22µM*
COc1ccc(N2C(=O)/C(=C/c3ccc(OC)c(OC)c3)C(=O)NC2=S)cc1 | -2% | ? | -54* | 3% | 1 | 11%
C=CCN1C(=O)NC(=O)/C(=C/c2ccc(N(C)C)c(Br)c2)C1=O | 2% | 14% | -59* | -10% | -8 | -14%
CCCCCCCCN=Cc1c(O)[nH]c(=O)[nH]c1=O | -1% | 42% | -1 | 6% | 1 | -4%
O=C(O)CO.[NH2-].[NH2-].[Pt+2] | -1%[19.4 µM] | . | . | . | . | .
CN(CC(=O)O)C(=O)[C@H](Cc1ccccc1)NC(=O)[C@@H](CCCN=C(N)N)NC(=O)[C@@H](N)Cc1ccc(O)cc1 | 14%[60.1 µM] | . | . | . | . | .
N#CC(C#N)=Cc1ccc(O)c(O)c1 | 11µM*! | ? | -12 | 7.9µM*! | 3 | -12%[57.1 µM]
Cc1cccc(-n2c(O)c(/C=C/C=Nc3ccccc3)c(=O)[nH]c2=O)c1 | -16% | 13% | -17 | -8% | 0 | 19%
CCCN(CCC)c1c([N+](=O)[O-])cc(S(N)(=O)=O)cc1[N+](=O)[O-] | 3%[60.1 µM] | . | . | . | i | .
O=C1NC(=O)C(=Cc2coc3ccccc3c2=O)C(=O)N1 | -4% | 10% | -77* | -7% | -12 | 2%
Cc1ccc2c(c1)Cc1c(C(=O)NN3CCCCC3)nn(-c3ccc(Cl)cc3Cl)c1-2 | 4%[60.1 µM] | . | . | . | . | .
CC(C)c1ccc(-n2c(O)c(/C=N/NC(=O)c3ccccc3O)c(=O)[nH]c2=S)cc1 | -14% | -1% | -65* | -18% | 2 | 7%
CCN(CC)c1ccc(/C=C2/C(=O)NC(=O)N(CC3CCCO3)C2=O)cc1 (stereo unspecified) | -2% | ? | -23 | 3% | ? | 19%
O=C1NC(=S)NC(=O)C1c1ccccc1 | -7% | 8% | ? | -5% | 3 | .
SMILES | Pol kappa inh | POLI inh | PI5P4Ka inh | POLH inh | PI4K2A block | POLB inh
CCCCN1C(=O)/C(=C/c2ccc(N(C)C)cc2)C(=O)N(Cc2ccco2)C1=O | 25µM* | ? | -64* | 40µM* | -23 | 22µM*
NS(=O)(=O)c1ccc(-c2ccc(C=C3C(=O)NC(=O)NC3=O)o2)cc1 | -18% | ? | -64* | 18% | ? | 18%
C=CCc1cc(C=C2C(=O)N(C)C(=O)N(C)C2=O)cc(OCC)c1OCc1ccccc1 | -3% | -18% | -55* | ? | -22 | 1%
Oc1cc(O)c2c(c1)OC(c1cc(O)c(O)c(O)c1)C(O)C2 (stereo unspecified) | 4µM* | . | . | . | . | .
CCn1c(=O)oc2cc(NC(=O)CCl)ccc21 | -8% | 94% | -6 | -16% | 0 | 17%
CC(C)Oc1ccc(CNC(=O)C2CCCN(S(=O)(=O)c3ccc4c(ccn4C)c3)C2)cc1 (stereo unspecified) | -6%[60.1 µM] | 32% | . | -18% | -12 | -16%
NC(=O)O | 11%[60.1 µM] | . | . | . | . | .
CCn1c(N)c(C(=O)NC)sc1=S | 6% | ? | -59* | -4% | -1 | 0%
CCn1c(=S)sc2c(=O)[nH]c(SCC(=O)Nc3cc(OC)ccc3OC)nc21 | -17% | ? | -21 | 50µM* | -2 | 0%
CNS(=O)(=O)c1ccc(-c2ccc(C=C3C(=O)NC(=O)NC3=O)o2)cc1 | 3% | 22µM* | -20 | -8% | -13 | ?
CC(=O)c1cccc(NC(=O)c2noc3c2CSc2ccccc2-3)c1 | 8% | 51% | . | 9% | -4 | 5%
CCCN1CCc2cccc3c2C1Cc1ccc(O)c(O)c1-3 (stereo unspecified) | -1%[19.4 µM] | ? | . | -8%[57.1 µM] | . | -1%[57.1 µM]
Oc1ccc2c3c1O[C@H]1[C@@H](O)C=C[C@H]4[C@@H](C2)NCC[C@@]341 | . | . | . | . | i | .
Cc1cccn2c(=O)c(/C=C(\C#N)c3nc4ccccc4s3)c(Oc3ccc(F)cc3)nc12 | -4% | ? | . | 79µM* | -1 | ?
O=C1NC(=O)N(Cc2cccs2)C(=O)/C1=C/c1ccc(N2CCOCC2)cc1 | -7% | 118% | -52* | 4% | -5 | -6%
COc1cc(/C=C/c2nc3ccccc3c(=O)n2-c2ccccc2O)ccc1O | -5% | 118% | 1 | -25% | 0 | -5%
N#Cc1ncc(Br)cn1 | 7% | 31% | . | . | . | .
CCOc1ccc(NC(=O)CSc2oc(-c3ccccc3)nc2S(=O)(=O)c2ccc(Cl)cc2)cc1 | 0% | -5% | . | -8% | -1 | ?
CC(C)CC(=O)Nc1ccc(C(=O)Cn2c(=O)oc3ccccc32)cc1 | -7% | ? | -16 | 0% | -4 | 20µM*
